Out of some 290,000 compounds screened, about 27,000 (9.3%) were called active. The full list was thinned out, with actives kept by preference. Unmarked numbers belong to inactive results. Cut-off read from the data, not from the text of the source: active = inhibition mostly above about 28% (no sharp cut-off); inactive = mostly below about 43%.
test: A qHTS for Small Molecule Inhibitors of Shiga Toxin; conditions: Vero cells, Shiga toxin protein synthesis inhibition reporter; at 38.7 µM, stronger effect = higher value; note: 0% is about no effect

Question: Which inhibition does the source give for `COc1cc(C(=O)NCc2nnc(SCC(=O)c3ccc(Cl)cc3)o2)cc(OC)c1OC` here?
Answer: -10.7%

Question: For `Cc1cc(C(=O)NCCCc2ccccc2)no1`, which inhibition is on record?
Answer: 35.8% (active)

Question: With `COCCNC(=O)COc1ccccc1C` as the molecule, how does the inhibition read?
Answer: -1.68%

Question: For `CC1CN(C(=S)Nc2cccc(F)c2)CC(C)O1` (stereo not drawn), which inhibition is on record?
Answer: -2.89%

Question: Which inhibition does the source give for `COc1ccc(Nc2ncc(F)c(N3CCOCC3)n2)cc1` here?
Answer: 68.5% (active)

Question: For `Cc1noc(C)c1CCC(=O)O`, which inhibition is on record?
Answer: 17.5%

Question: For `COc1cc(/C=N/n2c(C)n[nH]c2=S)ccc1OCc1ccccc1`, which inhibition is on record?
Answer: -16.6% (active)

Question: Which inhibition does the source give for `COc1ccccc1N1CCN(C(=O)CCS(=O)(=O)c2ccc3c(c2)NC(=O)C(C)S3)CC1` (stereo not drawn) here?
Answer: -1.86%

Question: For `CCOc1ccccc1/C=N/NC(=O)CNC(=O)COc1ccccc1`, which inhibition is on record?
Answer: 11.6%

Question: For `CCOC(CNC(=O)C1CCN(S(=O)(=O)c2ccc3nc4c(c(C(=O)O)c3c2)CC(C)CC4)CC1)OCC` (stereo not drawn), which inhibition is on record?
Answer: 16.6%

Question: Which inhibition does the source give for `CN1CCN(C(=O)CCc2nc(-c3ccc(Cl)cc3)no2)CC1` here?
Answer: 42.8%

Question: With `COc1ccc(N/N=C2/CCCCC2=O)cc1` as the molecule, how does the inhibition read?
Answer: 34.6%

Question: Which inhibition does the source give for `COc1ccccc1NC(=O)CCC(=O)N1CC(C)Oc2ccc(C)cc21` (stereo not drawn) here?
Answer: -1.25%

Question: With `CC[C@H](C)[C@H](NC(=O)[C@@H](N)CCC(=O)O)C(=O)N[C@@H](CC(C)C)C(=O)N[C@@H](CC(=O)O)C(=O)N[C@H](C(=O)N1CCC[C@H]1C(=O)N[C@@H](CO)C(=O)N[C@H](C(=O)O)[C@@H](C)O)C(C)C` as the molecule, how does the inhibition read?
Answer: -4.46%

Question: For `COc1ccc(-c2ccc(CCC(=O)O)n2NC(=O)c2ccc(C(C)(C)C)cc2)cc1`, which inhibition is on record?
Answer: 21% (active)

Question: With `CCc1ccc(Nc2ncc3c(n2)CC(c2ccco2)CC3=O)cc1` (stereo not drawn) as the molecule, how does the inhibition read?
Answer: 72.5% (active)

Question: With `CCOC(=O)Cc1csc(SCc2cc(=O)oc3cc(O)ccc23)n1` as the molecule, how does the inhibition read?
Answer: -5.09%

Question: Which inhibition does the source give for `CN1CCN(Cc2ccc(OC(F)(F)F)cc2)CC1` here?
Answer: -16.1%

Question: With `CCN(CC)Cc1c(C(=O)N/N=C/c2cccc(OCc3ccc(F)cc3)c2)nnn1-c1nonc1N` as the molecule, how does the inhibition read?
Answer: -1.06%

Question: Which inhibition does the source give for `Cc1cc(C)nc(SCc2cn3c(C)cc(C)nc3n2)n1` here?
Answer: 2.5%

Question: For `CC(Cc1cccs1)NC(=O)NC1CCCCC1` (stereo not drawn), which inhibition is on record?
Answer: 35.2%

Question: With `CC(=O)Nc1ccc(S(=O)(=O)N2CCC(C(=O)N[C@@H](Cc3ccccc3)C(=O)O)CC2)cc1` as the molecule, how does the inhibition read?
Answer: -6.49%

Question: For `CSCCC(NC(=O)c1ccc(Cl)cc1Cl)C(=O)NNC(=O)c1csc(N2CCOCC2)n1` (stereo not drawn), which inhibition is on record?
Answer: 23.2%

Question: With `O=C(N/N=C\c1ccc(Br)cc1)c1ccc(Cn2cccn2)o1` as the molecule, how does the inhibition read?
Answer: 26.8%

Question: Which inhibition does the source give for `CCOc1cccc2c1OC1(CCCCC1)N1N=C(c3cccnc3)CC21` (stereo not drawn) here?
Answer: 42.4% (active)

Question: With `O=C(CP(=O)(c1ccccc1)c1ccccc1)N1CCOCC1` as the molecule, how does the inhibition read?
Answer: -5.31%

Question: With `Cc1ccc(OCC(=O)Nn2cnc3ccccc32)cc1` as the molecule, how does the inhibition read?
Answer: -4.5%

Question: With `COC(=O)c1cc2c(N)c(C(=O)c3ccc(Cl)cc3)sc2nc1C(OC)OC` as the molecule, how does the inhibition read?
Answer: -1.42%

Question: For `Cc1cccc(N(C(=O)c2sc(C)nc2C)C(C(=O)NCC2CCCO2)c2ccccc2)c1` (stereo not drawn), which inhibition is on record?
Answer: -10.3%

Question: With `c1csc(-c2cn3c(n2)SCC3)c1` as the molecule, how does the inhibition read?
Answer: 16.5%

Question: Which inhibition does the source give for `COCC1CCCN(C(=O)c2ccc3oc(C(C)C)nc3c2)C1` (stereo not drawn) here?
Answer: 13.8%

Question: For `CCOC(=O)c1c(C)[nH]c(C2=NNC(=NC(C)COC)SC2)c1C` (stereo not drawn), which inhibition is on record?
Answer: 75.1% (active)

Question: With `CCOC(=O)c1cnc2ccc(F)cc2c1Nc1ccc2c(c1)OCCO2` as the molecule, how does the inhibition read?
Answer: 35% (active)

Question: For `COCCCNC(=O)c1ccc2c(c1)ncn2-c1ccccc1OC`, which inhibition is on record?
Answer: 41.9%

Question: With `COc1ccccc1N1CCN(C(=O)CSc2nnc(-c3ccoc3C)o2)CC1` as the molecule, how does the inhibition read?
Answer: 31.6%

Question: Which inhibition does the source give for `COc1ccc(-c2csc3nc(-c4ccccc4F)oc(=O)c23)cc1OC` here?
Answer: 1.32%

Question: With `O=C(N/N=C/c1ccc([N+](=O)[O-])cc1)C(=O)N1CCCC1` as the molecule, how does the inhibition read?
Answer: 19%

Question: With `Cc1cccc(NC(=O)c2ccc3nsnc3c2)c1C` as the molecule, how does the inhibition read?
Answer: 80% (active)

Question: Which inhibition does the source give for `O=C(O)c1ccc(N/N=C/c2cn(-c3ccccc3)nc2-c2cccs2)cc1` here?
Answer: 46.3%

Question: For `CCC(C)(C)NC(=O)CN(C(=O)CCC(=O)Nc1nccs1)c1ccc2c(c1)OCO2`, which inhibition is on record?
Answer: -6.38%

Question: Which inhibition does the source give for `COc1ccc2[nH]c(=O)c(-c3noc(-c4ccc(F)cc4)n3)cc2c1` here?
Answer: 69.3% (active)

Question: Which inhibition does the source give for `CCOC(=O)c1sc(=NC(=O)/C=C/c2cccs2)n(C)c1C` here?
Answer: 88% (active)

Question: With `CC(C)CNS(=O)(=O)c1ccc(OCC(=O)Nc2ccc3c(c2)OCO3)c(Cl)c1` as the molecule, how does the inhibition read?
Answer: -2.63%

Question: For `COc1cccc(-c2nnc(N(C)C(=O)c3ccno3)s2)c1`, which inhibition is on record?
Answer: 30.2%

Question: Which inhibition does the source give for `Cc1cc(OC(=O)c2ccc(OC(C)C)cc2)c([N+](=O)[O-])c(=O)[nH]1` here?
Answer: 13%

Question: Which inhibition does the source give for `COc1ccc(S(=O)(=O)N2CCCC(C(=O)NCCCn3ccnc3)C2)cc1OC` (stereo not drawn) here?
Answer: -5.4%

Question: With `O=C(NNS(=O)(=O)c1ccc(F)cc1)C1CCCCC1` as the molecule, how does the inhibition read?
Answer: -10.2%

Question: With `Cc1cc(=O)[nH]c(N/N=C/c2c(C)nn(-c3ccccc3Cl)c2Cl)n1` as the molecule, how does the inhibition read?
Answer: 47%

Question: With `C=CCc1cccc(/C=N/NC(=O)COc2ccc(-n3cnnn3)cc2)c1O` as the molecule, how does the inhibition read?
Answer: 19.1%

Question: Which inhibition does the source give for `CCN(CC)CCCNC(=O)c1cc(-c2cccc(Cl)c2)on1` here?
Answer: -7.26%

Question: Which inhibition does the source give for `CCN(Cc1ccccc1)C(=O)CCS(=O)(=O)c1ccc2c(c1)oc(=O)n2C` here?
Answer: 0.994%

Question: For `CCOc1ccc(NC(=O)c2cccc3c2C(=O)N(CC2CCCO2)C3)cc1` (stereo not drawn), which inhibition is on record?
Answer: 11.4%

Question: For `O=C(Nc1cccc(-c2cscn2)c1)C1CCN(Cc2ccsc2)CC1`, which inhibition is on record?
Answer: -4.07%

Question: For `Cc1ccccc1NC(=O)CSc1ccc2nnc(-c3ccccn3)n2n1`, which inhibition is on record?
Answer: 15.7%

Question: With `CC(=O)N1c2ccc(S(=O)(=O)N3CCC(C(=O)NCc4ccc(F)cc4)CC3)cc2CC1C` (stereo not drawn) as the molecule, how does the inhibition read?
Answer: -3.9%

Question: For `COc1ccc(NC(=O)CSc2ccc(-c3ccco3)nn2)c(OC)c1`, which inhibition is on record?
Answer: -11.2%

Question: Which inhibition does the source give for `CCOC(=O)[C@@H]1[C@H]2COc3ccc(Br)cc3[C@H]2N2C(=O)N(c3ccc(Cl)cc3)C(=O)[C@@]12C` here?
Answer: -8.05%

Question: Which inhibition does the source give for `CCOCCCN1C(=O)C2C(C(=O)Nc3ccc(OCC)cc3)C3C=CC2(O3)C1C(=O)NC1CCCCC1` (stereo not drawn) here?
Answer: -6.78%

Source: PubChem BioAssay AID2315 (National Center for Advancing Translational Sciences (NCATS), 2010)
